Source: the supplement of paper PMC13380429
Unmarked numbers belong to inactive results.

Test system: Vero E6 infected with SARS-CoV-2
Assay: inhibition of SARS-CoV-2 cytopathic effect; higher = more antiviral protection, active = above 15
Settings: 48 h

## Fc1ccc(-c2nc3n(c2-c2ccncc2)CCS3)cc1
1 nM
  inhibition of SARS-CoV-2 cytopathic effect: 1.58%
8.33 nM
  inhibition of SARS-CoV-2 cytopathic effect: -0.78%
100 nM
  inhibition of SARS-CoV-2 cytopathic effect: -1.15%
833.33 nM
  inhibition of SARS-CoV-2 cytopathic effect: -1.03%
10000 nM
  inhibition of SARS-CoV-2 cytopathic effect: -1.09%

## COc1ccc2nc3ccc(Cl)cc3c(SCCCN)c2c1
1 nM
  inhibition of SARS-CoV-2 cytopathic effect: 0.89%
8.33 nM
  inhibition of SARS-CoV-2 cytopathic effect: 1%
100 nM
  inhibition of SARS-CoV-2 cytopathic effect: 0.27%
833.33 nM
  inhibition of SARS-CoV-2 cytopathic effect: 0.79%
10000 nM
  inhibition of SARS-CoV-2 cytopathic effect: 2.63%

## O=C(O)[C@@H]1C[C@@H](C2CCCCC2)CN1C(=O)CP(=O)(O)CCCCc1ccccc1 [fosinoprilat]
1 nM
  inhibition of SARS-CoV-2 cytopathic effect: -0.23%
8.33 nM
  inhibition of SARS-CoV-2 cytopathic effect: -5.78%
100 nM
  inhibition of SARS-CoV-2 cytopathic effect: -5.83%
833.33 nM
  inhibition of SARS-CoV-2 cytopathic effect: 0.83%
10000 nM
  inhibition of SARS-CoV-2 cytopathic effect: 6.8%

## O=C(NCCN1CCOCC1)c1ccc(Cl)cc1 [moclobemide]
1 nM
  inhibition of SARS-CoV-2 cytopathic effect: 1.23%
8.33 nM
  inhibition of SARS-CoV-2 cytopathic effect: 2.39%
100 nM
  inhibition of SARS-CoV-2 cytopathic effect: 0.11%
833.33 nM
  inhibition of SARS-CoV-2 cytopathic effect: -2.19%
10000 nM
  inhibition of SARS-CoV-2 cytopathic effect: -0.2%

## O=C(Nc1ccccc1)[C@]12C[C@H]1/C(=N\O)c1ccccc1O2
1 nM
  inhibition of SARS-CoV-2 cytopathic effect: 1.02%
8.33 nM
  inhibition of SARS-CoV-2 cytopathic effect: 3.35%
100 nM
  inhibition of SARS-CoV-2 cytopathic effect: -0.61%
833.33 nM
  inhibition of SARS-CoV-2 cytopathic effect: -0.42%
10000 nM
  inhibition of SARS-CoV-2 cytopathic effect: 1.97%

## Cc1c(N2C(=O)[C@@H]3[C@H](O)CCN3C2=O)ccc(C#N)c1Cl
1 nM
  inhibition of SARS-CoV-2 cytopathic effect: 2.38%
8.33 nM
  inhibition of SARS-CoV-2 cytopathic effect: 3.57%
100 nM
  inhibition of SARS-CoV-2 cytopathic effect: 0.87%
833.33 nM
  inhibition of SARS-CoV-2 cytopathic effect: 2.02%
10000 nM
  inhibition of SARS-CoV-2 cytopathic effect: 1.06%

## O=C1NCCN1c1ncc([N+](=O)[O-])s1 [niridazole]
1 nM
  inhibition of SARS-CoV-2 cytopathic effect: 0.2%
8.33 nM
  inhibition of SARS-CoV-2 cytopathic effect: -2.07%
100 nM
  inhibition of SARS-CoV-2 cytopathic effect: -4.84%
833.33 nM
  inhibition of SARS-CoV-2 cytopathic effect: -1.39%
10000 nM
  inhibition of SARS-CoV-2 cytopathic effect: -4.56%

## CCCCNC(=O)NS(=O)(=O)c1ccc(C)cc1 [tolbutamide]
1 nM
  inhibition of SARS-CoV-2 cytopathic effect: 0.11%
8.33 nM
  inhibition of SARS-CoV-2 cytopathic effect: 0.83%
100 nM
  inhibition of SARS-CoV-2 cytopathic effect: -0.09%
833.33 nM
  inhibition of SARS-CoV-2 cytopathic effect: 0.89%
10000 nM
  inhibition of SARS-CoV-2 cytopathic effect: -0.3%

## NC[C@@H]1CC[C@@H](N)[C@@H](O[C@H]2[C@H](O)[C@@H](O[C@H]3O[C@H](CO)[C@@H](O)[C@H](N)[C@H]3O)[C@H](N)C[C@@H]2N)O1 [dibekacin]
1 nM
  inhibition of SARS-CoV-2 cytopathic effect: 5.18%
8.33 nM
  inhibition of SARS-CoV-2 cytopathic effect: -1.26%
100 nM
  inhibition of SARS-CoV-2 cytopathic effect: 1.67%
833.33 nM
  inhibition of SARS-CoV-2 cytopathic effect: 2%
10000 nM
  inhibition of SARS-CoV-2 cytopathic effect: 1.51%

## CC(=O)OCC(=O)[C@@]1(O)CC[C@H]2[C@@H]3CCC4=CC(=O)C=C[C@]4(C)[C@H]3[C@@H](O)C[C@@]21C [prednisolone-acetate]
1 nM
  inhibition of SARS-CoV-2 cytopathic effect: 0.64%
8.33 nM
  inhibition of SARS-CoV-2 cytopathic effect: 0.57%
100 nM
  inhibition of SARS-CoV-2 cytopathic effect: -0.58%
833.33 nM
  inhibition of SARS-CoV-2 cytopathic effect: -0.51%
10000 nM
  inhibition of SARS-CoV-2 cytopathic effect: 0.26%

## Nc1ncnc2c1ncn2CCOCP(=O)(O)O [adefovir]
1 nM
  inhibition of SARS-CoV-2 cytopathic effect: 6.28%
8.33 nM
  inhibition of SARS-CoV-2 cytopathic effect: 4.07%
100 nM
  inhibition of SARS-CoV-2 cytopathic effect: 2.27%
833.33 nM
  inhibition of SARS-CoV-2 cytopathic effect: 0.75%
10000 nM
  inhibition of SARS-CoV-2 cytopathic effect: 2.85%

## C#CCOC(=O)C1=CCCN(C)C1 [arecaidine-propargyl-ester]
1 nM
  inhibition of SARS-CoV-2 cytopathic effect: -3.75%
8.33 nM
  inhibition of SARS-CoV-2 cytopathic effect: 0.55%
100 nM
  inhibition of SARS-CoV-2 cytopathic effect: -0.74%
833.33 nM
  inhibition of SARS-CoV-2 cytopathic effect: -1.69%
10000 nM
  inhibition of SARS-CoV-2 cytopathic effect: 2.67%

## CN1CCOC(c2ccccc2)c2ccccc2C1 (stereo not given) [nefopam]
1 nM
  inhibition of SARS-CoV-2 cytopathic effect: 1.99%
8.33 nM
  inhibition of SARS-CoV-2 cytopathic effect: 0.54%
100 nM
  inhibition of SARS-CoV-2 cytopathic effect: 2.72%
833.33 nM
  inhibition of SARS-CoV-2 cytopathic effect: -1.03%
10000 nM
  inhibition of SARS-CoV-2 cytopathic effect: -1.47%

## CC(C)=CCC/C(C)=C/CC/C(C)=C/CSc1ccccc1C(=O)O [salirasib]
1 nM
  inhibition of SARS-CoV-2 cytopathic effect: 2.79%
8.33 nM
  inhibition of SARS-CoV-2 cytopathic effect: 2.19%
100 nM
  inhibition of SARS-CoV-2 cytopathic effect: 1.36%
833.33 nM
  inhibition of SARS-CoV-2 cytopathic effect: 6.06%
10000 nM
  inhibition of SARS-CoV-2 cytopathic effect: 0.01%

## COc1cc(Br)c(Nc2nc(-c3c(C)nc4ncccn34)cs2)c(Br)c1
1 nM
  inhibition of SARS-CoV-2 cytopathic effect: -0.04%
8.33 nM
  inhibition of SARS-CoV-2 cytopathic effect: 0.45%
100 nM
  inhibition of SARS-CoV-2 cytopathic effect: 1.74%
833.33 nM
  inhibition of SARS-CoV-2 cytopathic effect: -3.16%
10000 nM
  inhibition of SARS-CoV-2 cytopathic effect: 10.6%

## CCCc1cc(C)[nH]c(=O)c1CNC(=O)c1cc(-c2ccc(N3CCN(C(C)C)CC3)nc2)cc2c1cnn2C(C)C
1 nM
  inhibition of SARS-CoV-2 cytopathic effect: -1.83%
8.33 nM
  inhibition of SARS-CoV-2 cytopathic effect: 1%
100 nM
  inhibition of SARS-CoV-2 cytopathic effect: -2.55%
833.33 nM
  inhibition of SARS-CoV-2 cytopathic effect: -0.64%
10000 nM
  inhibition of SARS-CoV-2 cytopathic effect: 42.3% (active)

## CNC(=O)ON(C(C)=O)C(=O)NC [caracemide]
1 nM
  inhibition of SARS-CoV-2 cytopathic effect: -4.06%
8.33 nM
  inhibition of SARS-CoV-2 cytopathic effect: -3.46%
100 nM
  inhibition of SARS-CoV-2 cytopathic effect: 0.29%
833.33 nM
  inhibition of SARS-CoV-2 cytopathic effect: -1.19%
10000 nM
  inhibition of SARS-CoV-2 cytopathic effect: 8.36%

## O=C(O)Cc1cccc2c(=O)cc(-c3ccccc3)oc12 [mitoflaxone]
1 nM
  inhibition of SARS-CoV-2 cytopathic effect: 1.27%
8.33 nM
  inhibition of SARS-CoV-2 cytopathic effect: 0.65%
100 nM
  inhibition of SARS-CoV-2 cytopathic effect: 1.42%
833.33 nM
  inhibition of SARS-CoV-2 cytopathic effect: 1.5%
10000 nM
  inhibition of SARS-CoV-2 cytopathic effect: 0.08%

## O=S(=O)(N[C@H]1CC[C@@](c2cc(F)ccc2F)(S(=O)(=O)c2ccc(Cl)cc2)CC1)C(F)(F)F
1 nM
  inhibition of SARS-CoV-2 cytopathic effect: 2.61%
8.33 nM
  inhibition of SARS-CoV-2 cytopathic effect: 4.08%
100 nM
  inhibition of SARS-CoV-2 cytopathic effect: -0.09%
833.33 nM
  inhibition of SARS-CoV-2 cytopathic effect: -2.63%
10000 nM
  inhibition of SARS-CoV-2 cytopathic effect: -2.01%
